PubChem BioAssay (EPA / NIEHS)
Active and inactive are the calls of the source. Rule for the calls: active = hit-call score of the fitted dose curve at least 0.9, where 1 is the maximum; inactive = score below 0.9.

Columns and labels:
Conditions in all cases: mRNA level, 48 h; actives raise or lower the signal
[1] = read-out: Insulin Like Growth Factor 1 (IGF1), IGF1 (gene 3479); assay: LTEA_HepaRG_IGF1: Life Technologies and Expression Analysis (LTEA) Assay for Insulin Like Growth Factor 1 (IGF1) using HepaRG (AID 2283506)
Method in brief: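 HepaRG, plated 48 h, then switched to serum-free induction media; test chemical 8-pt half-log from 100 uM (0.5% DMSO), duplicate, 48 h. Lysis in RLT, TaqMan qRT-PCR, norm. ACTB/GAPDH/POLR2A. Bidirectional fit vs DMSO.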

[2] = read-out: Intercellular Adhesion Molecule 1 (ICAM1), ICAM1 (gene 3383); assay: LTEA_HepaRG_ICAM1: Life Technologies and Expression Analysis (LTEA) Assay for Intercellular Adhesion Molecule 1 (ICAM1) using HepaRG (AID 2283507)
Method in brief: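 HepaRG, 48 h exposure, 8-pt half-log series from 100 uM, 0.5% DMSO vehicle, duplicates. Readout: TaqMan qRT-PCR mRNA, housekeeping-normalized (ACTB/GAPDH/POLR2A). Bidirectional curve fit vs DMSO baseline.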

[3] = read-out: Insulin-like growth factor-binding protein 1 (IGFBP1), IGFBP1 (gene 3484); assay: LTEA_HepaRG_IGFBP1: Life Technologies and Expression Analysis (LTEA) Assay for Insulin-like growth factor-binding protein 1 (IGFBP1) using HepaRG (AID 2283508)
Method in brief: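 qRT-PCR mRNA read-out (TaqMan, Fluidigm array), normalised to three housekeeping genes; HepaRG cells, 48 h exposure, 8-pt half-log series from 100 uM, 0.5% DMSO vehicle; bidirectional curve fit vs DMSO baseline.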

[4] = read-out: Interleukin 6 Receptor (IL6R), IL6R (gene 3570); assay: LTEA_HepaRG_IL6R: Life Technologies and Expression Analysis (LTEA) Assay for Interleukin 6 Receptor (IL6R) using HepaRG (AID 2283510)
Method in brief: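 Readout is IL6R transcript level by TaqMan qRT-PCR, normalized to three housekeeping genes and fitted bidirectionally against 0.5% DMSO controls. Human HepaRG cells received chemicals for 48 h in serum-free induction medium, highest concentration 100 uM.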

[5] = read-out: Potassium channel subfamily K member 1 (KCNK1), KCNK1 (gene 3775); assay: LTEA_HepaRG_KCNK1: Life Technologies and Expression Analysis (LTEA) Assay for Potassium channel subfamily K member 1 (KCNK1) using HepaRG (AID 2283511)
Method in brief: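 Differentiated human HepaRG cells in serum-free induction medium were exposed in duplicate for 48 h to 8 half-log concentrations up to 100 uM in 0.5% DMSO. KCNK1 mRNA was measured by TaqMan qRT-PCR, normalized to ACTB, GAPDH and POLR2A, and fitted bidirectionally versus DMSO.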

[6] = read-out: Keratin 19 (KRT19), KRT19 (gene 3880); assay: LTEA_HepaRG_KRT19: Life Technologies and Expression Analysis (LTEA) Assay for Keratin 19 (KRT19) using HepaRG (AID 2283512)
Method in brief: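 HepaRG, 48 h chemical exposure, 8-pt half-log CRC from 100 uM, 0.5% DMSO vehicle, duplicates. Readout: TaqMan qRT-PCR of KRT19 mRNA, housekeeping-normalized (ACTB/GAPDH/POLR2A). Bidirectional fit vs DMSO baseline.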

[7] = read-out: JUN Transcription Factor, JUN (gene 3725); assay: LTEA_HepaRG_JUN: Life Technologies and Expression Analysis (LTEA) Assay for JUN Transcription Factor using HepaRG (AID 2283513)
Method in brief: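 Cells plated 48 h, medium switched to serum-free induction medium, then dosed 48 h (100 uM top, half-log dilutions, 0.5% DMSO). RNA isolated; JUN measured by qRT-PCR against three housekeeping genes; gain or loss fitted relative to DMSO.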

[8] = read-out: Lipase C (LIPC), LIPC (gene 3990); assay: LTEA_HepaRG_LIPC: Life Technologies and Expression Analysis (LTEA) Assay for Lipase C (LIPC) using HepaRG (AID 2283514)
Method in brief: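 Differentiated human HepaRG cells in serum-free induction medium were exposed in duplicate for 48 h to eight concentrations (top 100 uM, half-log steps, 0.5% DMSO). LIPC mRNA was quantified by TaqMan qRT-PCR, normalized to ACTB, GAPDH and POLR2A, with bidirectional fitting versus DMSO.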

[9] = read-out: Lipoprotein lipase (LPL), LPL (gene 4023); assay: LTEA_HepaRG_LPL: Life Technologies and Expression Analysis (LTEA) Assay for Lipoprotein lipase (LPL) using HepaRG (AID 2283515)
Method in brief: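 Differentiated human HepaRG cells in serum-free induction medium were exposed in duplicate for 48 h to eight half-log concentrations (top 100 uM) in 0.5% DMSO. LPL mRNA was quantified by TaqMan qRT-PCR, normalized to ACTB, GAPDH and POLR2A.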

[10] = read-out: Interleukin 6 (IL6), IL6 (gene 3569); assay: LTEA_HepaRG_IL6: Life Technologies and Expression Analysis (LTEA) Assay for Interleukin 6 (IL6) using HepaRG (AID 2283509)
Method in brief: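 Differentiated human HepaRG cells, plated 48 h then switched to serum-free induction medium, were exposed in duplicate for 48 h to eight half-log concentrations up to 100 uM in 0.5% DMSO. IL6 mRNA measured by qRT-PCR, normalized to ACTB/GAPDH/POLR2A.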

Measured: AC50

CN(C)CCCN(C)CCCN(C)C
not listed: [10]
inactive: all other assays above

Cc1ccc(C(C)(C)C)c(O)c1
not listed: [10]
inactive: all other assays above

CC(=O)CC(c1ccccc1)c1c(O)c2ccccc2oc1=O (stereo not drawn)
not listed: [7]
inactive: all other assays above

O=C1c2c(O)cccc2Cc2cccc(O)c21
not listed: [10]
inactive: all other assays above

COc1ccc(C(=O)Nc2nc3ccccc3c(NCc3ccccc3)c2C#N)cc1
active: [1] 13.4 µM | [3] 17.9 µM | [4] 4.44 µM | [6] 12.9 µM | [8] 15.7 µM | [9] 4.35 µM
inactive: [2] | [10] | [5]

CC(N)=O
not listed: [7]
inactive: all other assays above

CC(C)c1cccc(C(C)C)c1NC(=O)NS(=O)(=O)c1cc(C(C)(C)O)co1
active: [1] 50 µM
not listed: [7]
inactive: all other assays above

Nc1nc(Cl)nc2c1ncn2[C@H]1C[C@H](O)[C@@H](CO)O1
inactive: [2] | [6]
active: [1] 2.39 µM | [3] 4.82 µM | [10] 16.1 µM | [4] 0.603 µM | [5] 1.36 µM | [8] 1.03 µM | [9] 1.03 µM

CN(C)C(=O)NC1(c2ccccc2)CCN(CCC[C@]2(c3ccc(Cl)c(Cl)c3)CCCN(C(=O)c3ccccc3)C2)CC1
inactive: [8] | [9]
active: [1] 16.4 µM | [2] 20.1 µM | [3] 18.2 µM | [10] 22.7 µM | [4] 17.2 µM | [5] 16.1 µM | [6] 20.7 µM

CC(=O)S[C@H](C(=O)N[C@H]1Cc2ccccc2[C@H]2CCC[C@@H](C(=O)O)N2C1=O)C(C)C
not listed: [7]
inactive: all other assays above

CC(C)c1cccc(C(C)C)c1
not listed: [7]
inactive: all other assays above

CCCCOC(=O)CCCCC(=O)OCCCC
not listed: [7]
inactive: all other assays above

CCCC(=O)O
not listed: [10]
inactive: all other assays above

CN(C)CCCN1c2ccccc2Sc2ccc(Cl)cc21
active: [1] 77.7 µM | [2] 77.7 µM | [3] 72.8 µM | [10] 77 µM | [4] 44.7 µM | [6] 82.9 µM
inactive: [5] | [8] | [9]

NC1CCCCC1
not listed: [10]
inactive: all other assays above

CO[C@@H]1COCC[C@@H]1N[C@@H]1CC[C@@](C(=O)N2CCc3ncc(C(F)(F)F)cc3C2)(C(C)C)C1
not listed: [10]
inactive: all other assays above

O=[Si]=O
not listed: [7]
inactive: all other assays above

CCCCCCCCCCCCCCCCO
active: [4] 50 µM
not listed: [7] | [10]
inactive: all other assays above

CC1(C)C(=O)NC(=O)N1CO
not listed: [7] | [10]
inactive: all other assays above

N[C@@H](Cc1c[nH]c2ccccc12)C(=O)O
not listed: [7] | [10]
inactive: all other assays above

O=C(O)CN(CC(=O)O)CC(=O)O
not listed: [7] | [10]
inactive: all other assays above

O=C(O)CC(O)(CC(=O)O)C(=O)O
not listed: [10]
inactive: all other assays above

CCc1cc(C2=C(C(=O)O)N(c3ccccc3C(F)(F)F)S(=O)(=O)c3ccccc32)cc2c1OCO2
active: [2] 50 µM | [3] 75.4 µM | [5] 73.3 µM | [6] 9.92 µM | [8] 80.1 µM | [9] 74.3 µM
inactive: [1] | [4]

O=C(Oc1ccccc1)c1cccc(C(=O)Oc2ccccc2)c1
not listed: [10]
inactive: all other assays above

CC(C)(O)c1ccc(CNC(=O)c2cccnc2Oc2ccc(F)cc2)cc1
active: [1] 50 µM
not listed: [7] | [10]
inactive: all other assays above

C#CC(O)C(CC)CCCC (stereo not drawn)
not listed: [10]
inactive: all other assays above

Nc1nc(=S)c2[nH]cnc2[nH]1
active: [1] 20.5 µM | [4] 8.69 µM | [7] 7.57 µM | [8] 5.83 µM | [9] 19.1 µM
inactive: [2] | [3] | [6]

CC1=C(C)S(=O)(=O)CCS1(=O)=O
active: [1] 50 µM | [6] 76.6 µM | [7] 74.6 µM | [8] 85.8 µM | [9] 75.3 µM
inactive: [2] | [3] | [4] | [5]

COC(=O)[C@H]1[C@H]2C[C@@H]3c4[nH]c5cc(OC)ccc5c4CCN3C[C@H]2C[C@@H](OC(=O)c2cc(OC)c(OC)c(OC)c2)[C@@H]1OC
inactive: [5] | [6] | [9]
active: [1] 54.4 µM | [2] 28.7 µM | [3] 47.7 µM | [4] 42.2 µM | [8] 49.4 µM

CC(COCC(C)OC(=O)c1ccccc1)OC(=O)c1ccccc1 (stereo not drawn)
not listed: [7] | [10]
inactive: all other assays above

C/C=C/C=C/C(=O)O
not listed: [10]
inactive: all other assays above

CCN(CC)CCOc1ccc(C(=C(Cl)c2ccccc2)c2ccccc2)cc1
inactive: [4] | [5] | [6]
active: [1] 13.3 µM | [2] 77.1 µM | [3] 61.2 µM | [8] 24.1 µM | [9] 17.8 µM

CC(=O)O
not listed: [7] | [10]
inactive: all other assays above

O=C1CCCCC1
not listed: [7] | [10]
inactive: all other assays above

CCCCCCC(CCCCCCCCCCC(=O)OCC(COC(C)=O)OC(C)=O)OC(C)=O (stereo not drawn)
not listed: [7] | [10]
inactive: all other assays above

Oc1ccccc1O
not listed: [10]
inactive: all other assays above

CC(C)COC(=O)CCCCC(=O)OCC(C)C
not listed: [7] | [10]
inactive: all other assays above

O=C(O)c1cccnc1
not listed: [10]
inactive: all other assays above

CCCCCCCC(=O)OC
active: [9] 12.4 µM
not listed: [7] | [10]
inactive: all other assays above

CC(C)OC(=O)C(C)(C)Oc1ccc(C(=O)c2ccc(Cl)cc2)cc1
not listed: [7] | [10]
inactive: all other assays above

CN(C)C(=O)NC1(c2ccccc2)CCN(CC[C@@]2(c3ccc(F)c(F)c3)CN(C(=O)c3ccccc3)CCO2)CC1
inactive: [2] | [3] | [4] | [5]
active: [1] 15.7 µM | [6] 27 µM | [8] 47 µM | [9] 31.8 µM

c1ccc2occc2c1
not listed: [10]
inactive: all other assays above

CCCCC(CC)COC(=O)CCCCCCCC(=O)OCC(CC)CCCC (stereo not drawn)
not listed: [10]
inactive: all other assays above

CCCCc1nc2cccnc2n1Cc1ccc(-c2ccccc2-c2nnn[nH]2)cc1
active: [1] 50 µM
not listed: [6] | [7] | [10]
inactive: all other assays above

Cn1cnc2c1c(=O)[nH]c(=O)n2C
not listed: [10]
inactive: all other assays above

CCC(C)N(C)C(=O)c1cc2ccccc2c(-c2ccccc2Cl)n1 (stereo not drawn)
active: [1] 21.6 µM | [3] 57.6 µM
not listed: [7] | [10]
inactive: all other assays above

Cc1cc(Cc2ccc(N)c(C)c2)ccc1N
not listed: [10]
inactive: all other assays above
